In article PMC5540273 (PLoS ONE, 2017):

System: FGFR1
Settings: concentration: 1 μM, replicates: in singlicate; n = 1
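Further: KINOMEscan kinase panel screen.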

| Structure (SMILES) | %Inh |
| --- | --- |
| Cn1cc(-c2[nH]c3cc(NC(=O)[C@H](N)C4CCCCC4)cc4c3c2C=NNC4=O)cn1 | 97.9% |
| O=C(Nc1ccccc1F)NC1CCN(c2ccnc(Nc3ccc(F)cc3)n2)CC1 [GSK1379800] | 0% |
| Cc1ccc(F)c(C(=O)Nc2cccc(-c3nn4ccccc4c3-c3ccnc(Nc4cccc(F)c4)n3)c2)c1F [GSK361061] | 19% |
| O=C(O)C(F)(F)F.O=C(O)C(F)(F)F.O=c1[nH]ccc2nc(N[C@@H]3CCCNC3)nc(Nc3ccc(S(=O)(=O)N4CCOCC4)cc3)c12 [GSK2177277] | 81% |
| CN1CCN(CCCNc2nccc(-c3c(-c4ccc(F)cc4)nn4cc(C(F)(F)F)ccc34)n2)CC1 [GW621581] | 25% |
| CSc1cccc2c(-c3ccncn3)c(-c3ccc(F)cc3)nn12 [GW514786] | 0% |
| O=C(Nc1cccc(-c2nn3ccccc3c2-c2ccnc(Nc3cccc(C(F)(F)F)c3)n2)c1)c1c(F)cccc1F [GSK292658] | 0% |
| COc1ccc(Nc2nccc(N3CCC(NC(=O)Nc4cccc(OC)c4)C3)n2)cc1 (centres unmarked) [GSK1379742] | 5% |
| Cc1cccc(NC(=O)Nc2ccc(Oc3ncnc4ccn(C)c34)cc2)c1 | 0% |
| O=C(NC1CCN(c2ccnc(Nc3ccc(F)cc3)n2)C1)c1cc2ccccc2s1 (centres unmarked) [GSK1379716] | 0% |
| O=c1[nH]cc(-c2ccc(N3CCOCC3)cc2)c2sc(-c3cn[nH]c3)cc12 [GSK2276055] | 0% |
| Nc1ncc(-c2cccnc2)c2scc(-c3ccc4c(c3)CCN4C(=O)Cc3ccccc3)c12 [GSK683281] | 31% |
| O=C(Nc1cccc(Oc2ccc3nc(NC(=O)C4CC4)cn3n2)c1)c1ccccc1C(F)(F)F | 1% |
| Cl.Cl.NCC(NCc1ccc(-c2ccnc3[nH]ccc23)s1)c1ccccc1 (centres unmarked) [GSK1321565] | 4% |
| COc1ccc(CNC(=O)NC2CCN(c3ccnc(Nc4ccc(F)cc4)n3)CC2)cc1 [GSK1379788] | 0% |
| CCn1c(-c2nonc2N)nc2c(C#CC(C)(C)O)nc(OC[C@H](N)c3ccccc3)cc21 [GSK943949] | 11% |

| Structure (SMILES) | %Inh |
| --- | --- |
| CN(c1ccc(NC(=O)Nc2cc(C(F)(F)F)ccc2F)cc1)c1ccnc(Nc2ccc(S(N)(=O)=O)cc2)n1 [GW809893] | 76% |
| O=C(Nc1n[nH]c2nc(-c3ccc(O)cc3)ccc12)C1CC1 [SB-710363] | 0% |
| O=C(Nc1cccc(-c2nn3ccccc3c2-c2ccnc(Nc3cccc(F)c3)n2)c1)c1c(F)ccc(F)c1Cl [GSK357952] | 14% |
| Nc1ncnc2c1nc(-c1ccccc1)n2-c1ccccc1 [SKF-97293] | 12% |
| Cc1cccc(Nc2nc(N[C@H]3CCNC3)ncc2C(N)=O)c1.Cl [GSK2197149] | 0% |
| COc1cccc(C2=C(Nc3ccc(Cl)c(C(=O)O)c3)C(=O)NC2=O)c1 [SB-390769] | 8% |
| COc1cc(Nc2nccc(-c3c(-c4cccc(NC(=O)c5c(F)cccc5F)c4)nn4ccccc34)n2)cc(OC)c1OC [GSK323521] | 17% |
| CC(=O)Nc1nc2cnc(Nc3cc(NC(=O)c4cccc(C5(C#N)CC5)c4Cl)ccc3C)nc2s1 | 2% |
| c1ccc(Oc2ccc(Nc3ccnc4cc(-c5ccc(CNCCN6CCOCC6)o5)ccc34)cc2)nc1 [GW567145] | 0% |
| CNC(=O)c1ccccc1Nc1nc(Nc2ccc(N3CCOCC3)cc2)ncc1Cl.Cl [GSK1576028] | 99.7% |
| Cl.Cl.NCC(NC(=O)c1cc(-c2ccccc2)c(-c2ccnc3[nH]ccc23)s1)c1ccccc1 (centres unmarked) [GSK1321561] | 15% |
| Fc1ccc(-c2ncn(C3CCNCC3)c2-c2ccnc(Oc3ccc(-c4ccccc4)cc3)n2)cc1 [SB-245391] | 19% |
| Cn1cc(-c2ccc3c(c2)CCN3C(=O)Cc2cccc(F)c2)c2c(N)ncnc21 [GSK2603358] | 0% |
| COc1cc(Nc2nccc(N3CCC(NC(=O)c4cc5ccccc5s4)C3)n2)cc(OC)c1OC (centres unmarked) [GSK1379760] | 0% |
| CC(=O)N1CCN(c2ccc(Nc3nccc(-c4sc(C(C)C)nc4-c4cccc(NS(=O)(=O)c5cccc(Cl)c5)c4)n3)cn2)CC1 [GSK1660437] | 20% |
| COc1cc(Nc2ncc3c(C)nc(-c4cc5ccccc5[nH]4)n3n2)cc(OC)c1OC [GW869516] | 35% |
